Test systems include HCT-15 colon; HT29 colon; SNB-75 CNS; SNB-19 CNS; U251 CNS; PC-3 prostate; SK-MEL-5 melanoma; UACC-62 melanoma; LOX IMVI melanoma; SK-MEL-28 melanoma; SK-MEL-2 melanoma; EKVX NSCLC; SN12C renal; UO-31 renal; TK-10 renal; ACHN renal; CAKI-1 renal; CCRF-CEM leukemia; MOLT-4 leukemia.
What all share (assay): NCI-60 one-dose screen, 48 h (100 = growth as untreated, 0 = no growth, -100 = all killed)
Holding throughout (settings): 10 µM unless noted

Structures are written as SMILES. About 83,000 compounds went through this panel and 20% of them were active in at least one assay; those are over-represented in the sample as a whole.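 Cells were grown in 96-well plates and exposed to the test compound at a single concentration for 48 hours; results are reported as percent growth, with values below 10 considered active.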 Unmarked numbers belong to inactive results. Calls of active or inactive are those of the source.

`O=[N+]([O-])CC(c1ccccc1F)c1c[nH]c2ccccc12` (stereo not drawn): the growth in the test on HCT-15 colon is 39.3%; with HT29 colon, 23.6%; in the test with SNB-75 CNS, 54.9%; in the test with SNB-19 CNS, 80.5%; with U251 CNS, 65.6%; in the test on PC-3 prostate, 87.5%. Moreover, the growth in the test with SK-MEL-5 melanoma was 81.5%; in the test on UACC-62 melanoma, 53.4%; with LOX IMVI melanoma, 61%; with SK-MEL-28 melanoma, 78.2%; in the test with SK-MEL-2 melanoma it was 57%; in the test with EKVX NSCLC, 79.4%. In addition, the growth with SN12C renal is 88.6%; in the test on UO-31 renal it was 71.9%; in the test on TK-10 renal, 96.8%; with ACHN renal it was 94.7%; in the test on CAKI-1 renal it was 59.2%; with CCRF-CEM leukemia it was 69.7%. In the test on MOLT-4 leukemia, the growth is 59%.
With `O=C(C1CCC1)N1N=C(c2ccc(-n3ccc(C(F)(F)F)n3)cc2)CC1c1ccc[nH]1` (stereo not drawn), the growth in the test with HCT-15 colon was 85.6%; with HT29 colon, 89.8%; in the test with SNB-75 CNS, 101%; with SNB-19 CNS, 95.9%; in the test with U251 CNS it was 82.2%; in the test on PC-3 prostate, 76.5%. Besides, the growth with SK-MEL-5 melanoma was 100%; with UACC-62 melanoma, 90.5%; in the test with LOX IMVI melanoma, 92.8%; in the test with SK-MEL-28 melanoma, 104%; in the test on SK-MEL-2 melanoma, 101%; with EKVX NSCLC it was 90.4%. The growth with SN12C renal was 98.3%; in the test on UO-31 renal, 94.4%; in the test with TK-10 renal it was 89.1%; in the test with ACHN renal, 102%; in the test with CAKI-1 renal, 91.5%; in the test on CCRF-CEM leukemia, 89.9%. The growth in the test on MOLT-4 leukemia is 74.8%.
On to `Cn1cc(CC2CC(=O)N(c3ccccc3)C2=O)sc1=NC(=O)c1ccccc1` (stereo not drawn), for which the growth is 101% in the test on HCT-15 colon; 103% in the test with HT29 colon; 82% with SNB-75 CNS; 100% in the test on SNB-19 CNS; 102% in the test with U251 CNS; 95.5% in the test with PC-3 prostate. Moreover, the growth in the test with SK-MEL-5 melanoma was 101%; in the test on UACC-62 melanoma it was 93.3%; in the test on LOX IMVI melanoma it was 102%; in the test with SK-MEL-28 melanoma, 98.1%; in the test with SK-MEL-2 melanoma it was 106%; with EKVX NSCLC it was 95.1%. For the same molecule, the growth in the test on SN12C renal was 103%; in the test with UO-31 renal, 83.5%; with TK-10 renal it was 102%; in the test on ACHN renal it was 101%; in the test with CAKI-1 renal, 94.7%; in the test on CCRF-CEM leukemia, 108%. Besides, the growth in the test with MOLT-4 leukemia was 106%.
For the molecule `COc1cc(/C(C)=C(\c2ccc(Cl)cc2)c2ccc(OCCN(C)C)cc2)ccc1F`, the growth was 18.1% in the test on HCT-15 colon; 5.91% (active) in the test with HT29 colon; 65.4% in the test with SNB-75 CNS; 87.7% in the test on SNB-19 CNS; 44.3% in the test on U251 CNS; 58.1% with PC-3 prostate. The growth is 44.2% in the test on SK-MEL-5 melanoma; 50.3% in the test on UACC-62 melanoma; 38.3% with LOX IMVI melanoma; 64.5% in the test on SK-MEL-28 melanoma; 104% with SK-MEL-2 melanoma; 81.2% with EKVX NSCLC. Also, the growth in the test with SN12C renal is 73.8%; with UO-31 renal, 47.5%; in the test with TK-10 renal, 72.1%; in the test on ACHN renal, 87.4%; in the test with CAKI-1 renal it was 62.7%; with CCRF-CEM leukemia, 49.5%. The growth in the test on MOLT-4 leukemia was 42.4%.
Take `O=C(/C=C/c1ccc[nH]1)c1ccc(-n2ccc(C(F)(F)F)n2)c(F)c1`: the growth is 85% in the test on HCT-15 colon; 92.5% in the test with HT29 colon; 75.6% in the test on SNB-75 CNS; 101% with SNB-19 CNS; 88.7% with U251 CNS; 48.1% in the test with PC-3 prostate. Moreover, the growth in the test with SK-MEL-5 melanoma is 97.6%; with UACC-62 melanoma it was 84.9%; in the test on LOX IMVI melanoma it was 97.7%; in the test with SK-MEL-28 melanoma, 100%; in the test on SK-MEL-2 melanoma, 108%; with EKVX NSCLC, 80.2%. Besides, the growth with SN12C renal was 92.1%; in the test with UO-31 renal, 46.9%; in the test with TK-10 renal, 104%; in the test on ACHN renal, 103%; in the test on CAKI-1 renal it was 93%; in the test with CCRF-CEM leukemia, 59.7%. In addition, in the test on MOLT-4 leukemia, the growth was 84%.
For `CCCOC(=O)N[C@H]1CCc2cc(OC)c(OC)c(OC)c2-c2ccc(SC)c(=O)cc21`, the growth was 14.8% in the test with HCT-15 colon; 14.2% in the test on HT29 colon; 34.3% with SNB-75 CNS; 36.2% with SNB-19 CNS; 19.6% with U251 CNS; 29.5% with PC-3 prostate. Further, the growth in the test on SK-MEL-5 melanoma was -14.6% (active); in the test with UACC-62 melanoma it was 41.5%; in the test with LOX IMVI melanoma, 18.6%; in the test on SK-MEL-28 melanoma, 58.7%; in the test with SK-MEL-2 melanoma, 50.8%; in the test on EKVX NSCLC it was 51.5%. Moreover, the growth was 29.5% with SN12C renal; 38.3% in the test with UO-31 renal; 48.2% in the test on TK-10 renal; 27.8% in the test with ACHN renal; 19.8% in the test with CAKI-1 renal; 4.23% (active) with CCRF-CEM leukemia. Moreover, in the test on MOLT-4 leukemia, the growth is 7.04% (active).
Consider `Cc1ccc(C(=O)/C(=C/c2ccc([N+](=O)[O-])cc2)SCc2ccc(Cl)cc2)cc1`, for which the growth was 8.64% (active) in the test with HCT-15 colon; -22.7% (active) in the test with HT29 colon; 84.8% in the test with SNB-75 CNS; 34.1% with SNB-19 CNS; -56.3% (active) in the test on U251 CNS; 63.3% in the test on PC-3 prostate. Moreover, the growth with SK-MEL-5 melanoma was 91%; in the test with UACC-62 melanoma it was 65.9%; in the test with LOX IMVI melanoma, 0.133% (active); in the test with SK-MEL-28 melanoma, 90.9%; with SK-MEL-2 melanoma it was 91.5%; in the test on EKVX NSCLC it was 89%. Besides, the growth in the test on SN12C renal is 70.3%; in the test with UO-31 renal it was 48.2%; in the test on TK-10 renal, 90.8%; in the test with ACHN renal, 91.1%; in the test on CAKI-1 renal, 74.8%; in the test with CCRF-CEM leukemia, 8.74% (active). Moreover, the growth with MOLT-4 leukemia is 19.8%.
